Assay results taken from PubChem BioAssay (NCI).
This is part of a sample that, as a whole, favours compounds with a hit. Of some 83,000 tested, about 20% had one in any assay.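 Results are percent growth after 48 hours of single-concentration exposure. 100 means growth as in untreated cells, lower positive values show inhibition; negative values down to -100 show cell death.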 Values without a mark were called inactive. The source made the active and inactive calls. How the source made its calls: active means growth percent below 10; inactive means the rest.

Legend:
Assay in all cases: NCI-60 one-dose screen, 48 h (100 = growth as untreated, 0 = no growth, -100 = all killed)
Conditions in all cases: 10 µM unless noted
[1] = test system: NCI-H23 lung
[2] = test system: NCI-H226 lung
[3] = test system: NCI-H322M lung
[4] = test system: HOP-62 NSCLC
[5] = test system: NCI-H460 lung
[6] = test system: HOP-92 NSCLC
[7] = test system: NCI-H522 lung
[8] = test system: A549/ATCC NSCLC
[9] = test system: 786-0 renal
[10] = test system: COLO 205 colon

SMILES	growth [1]	growth [2]	growth [3] [%]	growth [4] [%]	growth [5]	growth [6]	growth [7]	growth [8]	growth [9]	growth [10]
C=C1C(=O)O[C@H]2[C@H]1CC/C(C(=O)NCCCCCNC(=O)/C1=C/CC[C@@]3(C)O[C@H]3[C@H]3OC(=O)C(=C)[C@@H]3CC1)=C\CC[C@@]1(C)O[C@@H]21	97.6%	103%	93.9	98.8	109%	105%	89.3%	95.3%	101%	102%
COc1ccc(-c2cnc3c(-c4cccc5cnccc45)cnn3c2)cc1	74.5%	29.3%	68.3	55.1	23.4%	63%	48.3%	39.8%	29.4%	67.8%
N#Cc1c(-c2cccc([N+](=O)[O-])c2)nc(SCC(=O)c2ccc(Cl)cc2)[nH]c1=O	98.5%	97.6%	96.8	87.4	108%	94.3%	88.8%	101%	96.7%	103%
CC(=O)[C@H]1CCC/C=C/[C@@H]2C[C@H](O)C[C@H]2[C@H](O)/C=C/C(=O)O1	-5.21% (active)	-57.6% (active)	29	25.4	6.67% (active)	22.9%	-41.2% (active)	20.5%	-48.3% (active)	-94.8% (active)
COc1cc(/C=N/NC(=O)c2cnn3c2NC(c2ccccc2)C3)ccc1Oc1ccccc1 (stereo not given)	43.8%	54.1%	30.8	22.3	7.15% (active)	26.1%	13.8%	25.5%	25.5%	24.9%
Cc1cnc(C(=O)Nc2nc3ccc(S(=O)(=O)Nc4ccc(C5(C(F)(F)F)CC5)cc4)cc3[nH]2)cn1	33.9%	13.2%	33.9	21.1	0.982% (active)	32.8%	16%	23.7%	26.2%	-1.76% (active)
NS(=O)(=O)c1ccc(CCN2C(=O)c3cc(Cl)c(Cl)cc3C2=O)cc1	105%	106%	97.8	102	109%	104%	86.5%	105%	96.7%	115%
CN1CCN(CCNc2nccc(-c3c(-c4cccc(O)c4)nc4sccn34)n2)S1(=O)=O	46.1%	100%	70.2	79.3	57.3%	49%	46.2%	88%	93.2%	17.6%
COc1cc2c(=O)n(CCCN(C)C)c3c4cc5c(cc4ccc3c2cc1OC)OCO5	58.6%	52.8%	61.6	38	18.2%	67.7%	53.9%	41.8%	62.8%	49%
COc1ccc(/C=C/c2nc(Nc3ccc(S(=O)(=O)Nc4nc(C)cc(C)n4)cc3)c3ccccc3n2)cc1	78.1%	68.9%	29	75.6	63%	66.4%	68.5%	42.2%	78.8%	59.8%
OC(c1ccc(F)c(C(F)(F)F)c1)c1cnccc1NC1CCCCC1 (stereo not given)	51.7%	78.1%	89.5	85.8	69.5%	40.2%	67.1%	69.9%	63.6%	-60.8% (active)
CC(=O)Oc1ccc(/C=N/NC(N)=S)nc1	37.8%	32.1%	92.8	74.5	96.4%	63.9%	74.5%	98.2%	53.3%	92.7%
COc1ccc(OC)c(-c2cc(-c3ccc(Cl)cc3)c3c(N)c(C(=O)c4ccc(Cl)cc4)sc3n2)c1	91.4%	96.1%	93.6	81.3	105%	90.9%	86.1%	97.3%	97.3%	110%
C[C@H]1[C@H](C)CC[C@]2(C(=O)Nc3ccc4ncccc4c3)CC[C@]3(C)C(=CC[C@@H]4[C@@]5(C)CCCNC(C)(C)[C@@H]5CC[C@]43C)[C@H]12	51%	110%	63.1	95.2	-79.8% (active)	60.2%	9.94% (active)	-92.1% (active)	-96.2% (active)	-82.7% (active)
N/C(=N\C(N)=N\c1nc2ccccc2s1)c1ccnc(Br)c1	44.5%	60.1%	97.4	29.8	16.4%	47%	9.9% (active)	61.3%	32.2%	21.4%
C=C(C)[C@@H]1CC[C@]2(C(=O)N3CCN(C)CC3)CC[C@]3(C)[C@H](CC[C@@H]4[C@@]5(C)C/C(=C/c6ccncc6)C(=O)C(C)(C)[C@@H]5CC[C@]43C)[C@@H]12	74.4%	61.9%	85.4	85.1	37.2%	39.7%	47.6%	40.4%	65%	53.7%
CCNC(=O)Oc1ccc(/C(=C(\C)c2ccccc2)c2ccc(OCCN3CCCCC3)cc2)cc1	73.6%	92.2%	82.7	59.4	49.3%	73.4%	93.4%	56%	16.4%	6.41% (active)
O=S(=O)(NCCCNc1nccc(-c2c(-c3cccc(O)c3)nc3occn23)n1)c1ccc(Cl)cc1	94.6%	108%	103	114	92.5%	96.6%	87.6%	90.5%	102%	27.7%
COc1ccc2[nH]c(=O)c(CN3CCN(c4nccc(-c5ccc(Cl)cc5)n4)CC3)cc2c1	91.2%	94.4%	85.4	80.1	76.3%	101%	77%	73.9%	85.2%	95.9%
COc1ccc(/C=C/c2nc(Nc3cccc(NC(C)=O)c3)c3ccccc3n2)cc1	87.6%	82.3%	45.5	82.1	84.3%	69.4%	75.9%	55.4%	88.9%	105%
COc1cc(C2C3=C(COC3=O)N(CCO)c3cc4c(cc32)OCO4)cc(OC)c1OC (stereo not given)	12.2%	6.36% (active)	50.3	12.6	-54.3% (active)	52.1%	-13% (active)	30.8%	9.85% (active)	-84.3% (active)
COc1cccc(-c2nc3occn3c2-c2ccnc(NCCNS(=O)(=O)c3cccc4ccccc34)n2)c1	103%	99.6%	104	103	101%	122%	102%	105%	97.8%	96%
CNC(=O)c1cncc(Cn2nc(C)c(NC(=O)c3ccc(COc4ccc(C(F)(F)F)cc4C)cc3)c2C)c1	49.3%	58.1%	88.8	56.9	62%	79.2%	49.2%	55%	68.8%	66.9%
NS(=O)(=O)c1ccc(Cn2c(SCC(=O)N/N=C/c3ccccc3O)nc3ccccc3c2=O)cc1	63.2%	57%	46.8	35.5	49.1%	54%	-1.28% (active)	69.4%	71.1%	29.1%
O=S(=O)(NCCNc1nccc(-c2c(-c3cccc(F)c3)nc3sccn23)n1)c1ccc(Cl)cc1	74.9%	49.3%	65.5	82.6	30.1%	76.6%	68.2%	32.1%	51.3%	40%
COc1cc2c(c(O)c1Cl)C(=O)c1c(O)cc(C[C@H](C)O)cc1[C@H]2[C@H]1c2cc(C[C@H](C)O)cc(O)c2C(=O)c2c1cc(OC)c(Cl)c2O	9.36% (active)	19%	17.7	12.4	-0.266% (active)	-24.2% (active)	5.59% (active)	12.5%	14.3%	-72.5% (active)
